Source: PubChem BioAssay (National Center for Advancing Translational Sciences (NCATS))
Cruzain inh noDet = inhibitors of Trypanosoma cruzi cruzain without detergent. P25779. purified cruzain, Z-FR-AMC fluorescence, no detergent. Potency, µM, hits mostly inhibitors. actives 2.3% (n = 200,000); note: nearly all actives have a fitted effect of over 40% in size
Target sequence (P25779 123-467 limits assumed): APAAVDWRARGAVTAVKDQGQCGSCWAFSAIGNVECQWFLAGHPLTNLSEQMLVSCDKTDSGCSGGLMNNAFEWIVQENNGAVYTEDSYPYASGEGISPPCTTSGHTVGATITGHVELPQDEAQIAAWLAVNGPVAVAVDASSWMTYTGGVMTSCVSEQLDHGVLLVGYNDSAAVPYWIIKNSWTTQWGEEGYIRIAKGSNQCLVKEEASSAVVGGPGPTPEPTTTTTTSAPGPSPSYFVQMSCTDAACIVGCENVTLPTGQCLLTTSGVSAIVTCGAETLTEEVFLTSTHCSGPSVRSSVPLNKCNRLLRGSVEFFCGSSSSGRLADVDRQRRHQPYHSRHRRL
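Purified cruzain at 1.5 nM, pre-incubated 15 min with compound at room temperature in 100 mM sodium acetate pH 5.5, 5 mM DTT, 0.00005% Triton X-100. Reaction started with 2 uM Z-FR-AMC; AMC fluorescence increase over 60 s gives rate.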
Cruzain Triton = cruzain (T. cruzi) inhibition with detergent. actives 0.43% (n = 200,000). Potency, µM, usual class: inhibitors. AID 1478. purified cruzain, Z-FR-AMC fluorescence, 0.01% Triton. P25779; note: nearly all actives have a fitted effect of over 40% in size
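In this qHTS format, compounds are incubated with 1.5 nM cruzain for 15 min at room temperature before 2 uM Z-FR-AMC is added. Release of AMC is followed at 360/450 nm, and progress is taken as the 60 s fluorescence difference.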
Each line names hits and unclear results; the compound was inactive in the other large screens; ! = a repeat was not active. Most compounds without a hit are left out; they make up all but 2.4% or so of the library. Calls come from the whole dose curve; as a rule, active = well fitted curve in the direction sought with a large enough effect; inconclusive = small, poorly fitted or top-dose-only effect, or another doubt; inactive = no such curve, though single readings can be large; an effect the other way counts as inactive or inconclusive.

Cn1cccc1/C=C1\SC(=S)N(NC(=O)c2ccccc2Cl)C1=O	none
CCOc1ccc(C(=O)Nc2cc(-c3ccccc3)no2)cc1	Cruzain inh noDet 20µM
Cc1cccc(NS(=O)(=O)c2ccc(NC(=O)N3CCCC3)cc2)c1	none
Cc1ccc2nc(N3CCN(c4cccc(C)c4C)CC3)c3nnnn3c2c1	Cruzain inh noDet 4µM!
COc1ccc([C@H]2[C@H](C(=O)C(C)(C)C)N3N=Cc4ccccc4C3C23C(=O)OC(C)(C)OC3=O)cc1 (stereo partly drawn)	none
COc1cc2nc(Nc3cccc(F)c3)nc(N)c2cc1OC	none
CCc1ccc(Cn2nnc(C(=O)Nc3ccc(OC)cc3OC)c2N)cc1	Cruzain inh noDet 25.1µM
Cc1c(C)n(Cc2ccc(F)cc2)c2ccc(C(=O)Nc3ccc(Cl)cc3)cc12	Cruzain inh noDet 25.1µM
CCCC(C)C(=O)Nc1nc(C)c(-c2csc(Nc3ccc(Cl)cc3)n2)s1 (stereo not drawn)	Cruzain inh noDet 10µM
Cn1c(=O)c2c(nc(SCC(=O)Nc3ccccc3F)n2Cc2ccccc2F)n(C)c1=O	none
C/C(=N/NS(=O)(=O)c1ccc(Cl)cc1)c1cccc(NC(=O)c2ccc(Cl)cc2Cl)c1	Cruzain inh noDet 25µM
O=c1c(C(c2ccccc2)c2c(O)sc3ccccc3c2=O)c(O)sc2ccccc12	Cruzain inh noDet inconclusive, Cruzain Triton 25µM
CC1(C)CC(=O)c2cc(-c3nc(-c4ccc(Cl)cc4)cs3)c(=O)n(-c3ccc(F)cc3)c2C1	none
O/N=C/c1c[nH]c2ccccc12	none
Fc1ccccc1-n1ncc2c1ncn1nc(Cc3ccccc3)nc21	none
CSc1ccccc1NC(=O)C1=CC(c2ccc3c(c2)OCO3)=NS(=O)(=O)N1C	none
C/C(=N/NC(=O)c1cccs1)c1ccc(NC(=O)COc2ccc(Cl)cc2Cl)cc1	Cruzain inh noDet inconclusive
Cc1ccc(Cn2c(=O)c3cccnc3n(Cc3ccc(F)cc3)c2=O)cc1	none
CCC(c1nnnn1Cc1cccs1)N1CCN(c2nc3ccccc3s2)CC1 (stereo not drawn)	Cruzain inh noDet inconclusive
COc1ccc(-c2nc3c(C#N)c[nH]n3c2NC2CCCC2)cc1	none
COc1cc(/C=C(/C#N)c2nc3ccccc3[nH]2)ccc1Oc1ncccc1[N+](=O)[O-]	Cruzain inh noDet inconclusive
CCCCN(CC)C(=O)c1cc2c(=O)n3ccccc3nc2n1C	none
CC(C)(C)C(=O)Nc1nc2nc(-c3ccccc3)cc(=O)n2[nH]1	none
COc1ccc(Nc2oc(-c3ccc(COc4ccccc4)o3)nc2C#N)cc1	Cruzain inh noDet inconclusive
C[N+](C)(C)CCC(=O)c1cccc2ccccc12	Cruzain inh noDet 10µM, Cruzain Triton 14µM
Cc1cccc(C)c1NC(=O)CSc1ncc2c(n1)-c1ccc(Cl)cc1N(Cc1ccccc1)S2(=O)=O	none
COC(=O)C1=C(C)NC(=O)NC1c1cn(-c2ccccc2)nc1-c1ccc(OC)c(Br)c1 (stereo not drawn)	none
CC1=C(C(=O)Nc2ccccc2)C(c2ccc[nH]2)n2ncnc2N1 (stereo not drawn)	none
CCOc1ccccc1CNC(=O)C1CCN(C(=O)N2CCOc3ccc(Cl)cc32)CC1	none
O=C(CNc1ccc2c(c1)OCO2)N/N=C\c1cn(Cc2ccccc2)c2ccccc12	Cruzain inh noDet 12.6µM
CCOC(=O)c1sc2ccccc2c1S(=O)(=O)N1CCN(c2cc(C)ccc2C)CC1	Cruzain inh noDet 20µM
Cc1cc(C)cc(NS(=O)(=O)c2ccc3[nH]cc(C(=O)NCCc4ccccc4)c(=O)c3c2)c1	Cruzain inh noDet inconclusive
Cc1ccc(NC(=O)C2CCCN(S(=O)(=O)c3cccs3)C2)c(C)c1 (stereo not drawn)	none
COC(=O)c1c(NC(=O)COC(=O)[C@@H](NS(=O)(=O)c2ccc(C)cc2)C(C)C)sc2c1CCC2	Cruzain inh noDet 15.8µM
Cc1sc2nc(SCc3ccccc3)n(Cc3ccco3)c(=O)c2c1C	Cruzain inh noDet inconclusive
Cc1ccc(-c2nc3ccccc3s2)cc1NC(=S)NC(=O)/C=C/c1ccco1	Cruzain inh noDet 15.8µM
CC(=O)c1cccc(NC(=O)C(OC(=O)c2cccs2)c2ccccc2)c1 (stereo not drawn)	Cruzain inh noDet 32µM
Cc1ccccc1OCC(=O)Nc1sc(C(=O)Nc2cccc(C)c2C)c(C)c1C#N	Cruzain inh noDet 7.9µM
O=C(/C=C/Nc1ccc(F)c(F)c1)c1ccc(Br)cc1	Cruzain inh noDet 25µM
O=C1CC(c2ccccc2Cl)Cc2c1cnn2-c1nc2ccccc2s1 (stereo not drawn)	Cruzain inh noDet 12.6µM
Cc1ccc(NC(=S)NCc2ccc3[nH]c4c(c3c2)CCCC4)cc1	Cruzain inh noDet 31.6µM
C/C(=N/NC(=O)c1ccc(Cl)s1)c1ccc(NC(=O)COc2ccc(Cl)cc2)cc1	Cruzain inh noDet 20µM
CCCn1c(=O)c2sccc2n2c(CCCC(=O)NC3CCC(C)CC3)nnc12 (stereo not drawn)	none
COc1ccc(-c2nnc3sc(-c4ccccn4)nn23)cc1	none
COc1cccc([C@@H]2Oc3ccc(OC)cc3C(=O)[C@H]2OC(=O)Nc2ccc(OC(F)F)cc2)c1	none
CC(C)(C)C(=O)OCc1cc(=O)n2nc(C3CC3)sc2n1	none
Cc1cccc(C)c1OCC(=O)Nc1c(C(=O)c2ccc(Br)cc2)oc2ccccc12	none
CC(=O)c1ccc(NC(=O)c2ccc(-c3nc(CSc4ccccc4)c(C)o3)cc2)cc1	Cruzain inh noDet 10µM
O=S(=O)(c1ccc(NC(=S)NCCC(c2ccccc2)c2ccccc2)cc1)N1CCOCC1	Cruzain inh noDet 25µM
CCCN(CCC)C(=O)CSc1nnc2cc(C)c3ccccc3n12	none
COC(=O)c1c(C)oc2ccc(N(C(=O)c3ccncc3)S(=O)(=O)c3cc(C)c(C)cc3C)cc12	none
Clc1ccccc1CNc1ncnc2c1c(-c1ccccc1)cn2-c1ccccc1	none
O=C(Nc1cc(-c2nc3ccccc3s2)ccc1Cl)c1ccc2c(c1)OCO2	Cruzain inh noDet inconclusive
O=C(CCCOc1ccc(Cl)cc1Cl)NNC(=O)c1ccc(NC(=O)c2ccccc2)cc1	Cruzain inh noDet 4µM
C/C(=N/NC(=O)c1cc(-c2cccc([N+](=O)[O-])c2)n[nH]1)c1ccc(Cl)cc1	Cruzain inh noDet 6.3µM
O=S(=O)(c1ccc2nc(Nc3ccc(F)cc3)ccc2c1)N1CCCC1	none
COc1ccc2c(c1)NC(c1ccc(F)cc1)=NC(c1ccc(F)cc1)=N2	Cruzain inh noDet inconclusive
CCOc1ccc(S(=O)(=O)N2Cc3ccccc3CC2C(=O)Nc2ccc(NC(C)=O)cc2)cc1 (stereo not drawn)	Cruzain inh noDet inconclusive
CCOC(=O)c1sc(Nc2nc3cc4c(cc3s2)OCO4)cc1C	Cruzain inh noDet 25µM
O=C(NCCc1ccccc1)c1ccc2c(c1)N(Cc1ccccc1)C(=O)c1ccccc1S2=O (stereo not drawn)	none
Cc1nc2cc(C(=O)OCC(=O)Nc3cccc(Cl)c3)ccc2n1-c1ccccc1	Cruzain inh noDet 25.1µM
CC(C)(C)C(=O)NCCc1nc2ccccc2n1CCCCOc1ccccc1	none
Cc1ccccc1C(=O)Nc1cccc(C(=O)OCc2cc(=O)n3c4c(sc3n2)CCCC4)c1	none
Cc1cc(C)cc(OCCSc2nc(-c3cccs3)nc3cc(=O)[nH]n23)c1	none
O=C(Nc1ccc(Cl)cc1)c1cc(S(=O)(=O)N2CCc3ccccc32)ccc1F	Cruzain inh noDet inconclusive
Cc1ccc2[nH]c3c(NCCCN4CCCC4=O)ncnc3c2c1	none
COc1ccc(NC(=S)N(CCc2c(C)[nH]c3ccc(C)cc23)Cc2ccco2)cc1	Cruzain inh noDet inconclusive
O=C(Nc1cccc(Cl)c1Cl)c1ccc2c(c1)N(Cc1cccc(Cl)c1)C(=O)c1ccccc1S2(=O)=O	Cruzain inh noDet 3.98µM
Cc1ccc(NS(=O)(=O)c2cc(NC(=O)c3cc4c(s3)CCCC4)ccc2C)c(C)c1	Cruzain inh noDet 31.6µM
